A short description of assay [1]: reducers of endogenous Her2 protein level, primary screen, SKBR3 breast tumor cells, AlphaScreen, ATP viability (AID 461;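 active means Her2 level under about 52% in both replicate screens, with viability over 70% of control, limit read from the data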;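 on Her2 level: lower value means less Her2 protein in the cells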;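 on viability: percent of carrier control wells set as 100% viability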). To be noted: 18-24 h, measured here: SKBR3 viability, ATP luminescence, at 10 µM.
For assay [2], the target named is Receptor tyrosine-protein kinase erbB-2 (Homo sapiens) (UniProt P04626). Described as above. The conditions noted are these: 18-24 h, at 10 µM, stronger effect = lower value.
Assay [3] is described as follows: SK-BR-3 cell growth inhibitors, pilot screen, 24 h, human (AID 572;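 active means viability at or below 10% of carrier control in both of two separate runs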;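 further: compound exposure lasted between 18 and 24 h rather than exactly 24 h; 100% = carrier-treated control wells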). To be noted: SK-BR-3 viability, CellTiter-Glo luminescence, at 10 µM, stronger effect = lower value.
Assay [4] is described as follows: HUVEC growth inhibition – cell-based, human, primary screen (AID 575;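 active means viability at or below 30% in both replicate assays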;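 further: 100% = median of untreated cell wells with 0.1% DMSO on each plate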). The conditions noted are these: HUVEC proliferation, CellTiter-Glo luminescence, 72 h; at 10 µM; stronger effect = lower value. A general note: ATP-based viability assays read luminescence as a measure of living cells.
Assay [5] in a line: growth inhibitors of H69AR lung tumor, primary screen, human, duplicate replicates (AID 580;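 active means viability at or under a set limit in both replicates, limit being median viability minus 3 SD, cut at about 48% in these data, passing the limit was not always enough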;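 further: 100% = mean luminescence of untreated wells and 0% = no signal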). To be noted: H69AR lung tumor cells viability, ATP luminescence, 72 h; at 10 µM; stronger effect = lower value.
The nature of assay [6]: reversal of MRP1-mediated doxorubicin resistance, pilot screen, H69AR cells, doxorubicin co-treatment (AID 601;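 active means viability loss from added drug above about 55%, and viability with drug at most 40%, in both replicates, limit read from the data, passing the limit was not always enough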). The conditions noted are these: CellTiter-Glo, 72 h, at 10 µM; for differential viability (reversal): stronger effect = higher value.
Assay [7] can be described thus: 384-well plate pilot, post-Golgi transport modulator project, inhibition of yeast transport mutant growth (AID 636; in the data active means inhibition above about 31%). The conditions noted are these: absorbance 615 nm, about 18 h, stronger effect = higher value.
Assay [8] can be described thus: growth suppression of yeast trafficking mutant, preliminary HTS, modulators of trafficking downstream of Golgi apparatus project, 1536-format plate, OD 615 nm (AID 637; in the data active means inhibition above about 30%). To be noted: yeast transport mutant growth, absorbance 615 nm, 18 h; stronger effect = higher value.
Assay [9] can be described thus: OD615 S. cerevisiae growth inhibition, permissive medium, pilot counter-assay, permissive growth control for S. cerevisiae lifespan shortening project (AID 705). The conditions noted are these: OD615, 24 h, at 10 µM, stronger effect = higher value.
The nature of assay [10]: Restrictive medium S. cerevisiae growth inhibition, OD615, pilot screen of yeast lifespan reduction project, restrictive growth control (AID 706;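 active means growth inhibition above a set limit, 3 SD over mean compound inhibition, in both replicates, cut at about 43% in these data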;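 further: modified DeaD lifespan yeast strain shifted to restrictive glucose medium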). The conditions noted are these: OD615, 48 h, at 10 µM, stronger effect = higher value.
Assay [11] is described as follows: viability gain of MRP-1-high H69AR cells under doxorubicin, pilot screen, MRP-1 activator project, CellTiter-Glo, duplicate (AID 807;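 active means viability increase at or above a cutoff of the median across tested compounds plus 3 SD, cut at about 8.5% in these data, passing the limit was not always enough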;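 further: compound pretreatment 18-22 h then 72 h combined with doxorubicin; 0% = doxorubicin alone and 100% = vehicle without doxorubicin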). The conditions noted are these: H69AR viability with doxorubicin, CellTiter-Glo luminescence; at 10 µM; stronger effect = higher value.
The nature of assay [12]: growth suppression of beta-catenin knockout HCT116, pilot screen, human colon tumor cells (AID 823;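 active means cell viability at or below a set limit in both duplicate runs, the limit being the all-compound median minus 4 SD, cut at about 23% in these data, passing the limit was not always enough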;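 further: 0% = wells killed by 20 µM Hyamine and 100% = untreated DMSO cell wells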). To be noted: CellTiter-Glo, 60 h, at 10 µM, stronger effect = lower value.
Assay [13] in a line: growth suppression of PTEN-deleted HCT116, pilot screen, cell-based, HCT116 clonal line, CellTiter-Glo (AID 824;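 active means viability at or below 27.92% in each of two runs, the all-compound median minus 4 SD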;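 further: 0% = 20 µM Hyamine control and 100% = vehicle cell control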). To be noted: 60 h, at 10 µM, stronger effect = lower value.
Assay [14] in a line: inhibitors of the yeast RAM network, pilot screen, dse1pr::URA3 reporter, 5-FOA selection (AID 869;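 active means inhibition over a set limit, the all-compound mean plus 3 SD, in both replicate runs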;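 further: 0% = DMSO wells with no growth and 100% = 10 µM 1-NA-PP1 with full growth; RAM network block rescues cells from 5-FOA so hits raise OD615 growth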). The conditions noted are these: S. cerevisiae dse1pr::URA3 5-FOA growth, OD615, 2 d; at 10 µM; stronger effect = higher value; strain carries analog-sensitive mutant Cbk1 kinase.
The nature of assay [15]: RAM signaling pathway blockade in yeast – S. cerevisiae, Pdr1DBD-CYC8 efflux-inhibited sensitized strain, primary screen (AID 1298;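 active means RAM network inhibition above 8.4% in each of two replicates, 3 SD over the compound average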;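 further: 0% = DMSO untreated cells without growth and 100% = 10 µM 1-NA-PP1 full growth; higher means more yeast growth rescued from 5-FOA killing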). The conditions noted are these: S. cerevisiae cbk1-as DSE1-URA3 strain, 5-FOA growth OD615, 2 d; at 50 µM; stronger effect = higher value.
Where [16] appears, read: H69AR cells + 2 uM doxorubicin, measured here: viability with 2 uM doxorubicin, stronger effect = lower value.
Setting [17] is: H69AR cells, compound alone cytotoxicity.

Results filed as inconclusive are left out. Activity calls are given as the source filed them.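 How the source made its calls, unless noted: active means growth inhibition above 25% in both replicates, a cutoff set 3 SD above the mean; inconclusive means above 25% in only one replicate; inactive means the rest.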

Receptor tyrosine-protein kinase erbB-2 (Homo sapiens), sequence (P04626 whole entry, looked up): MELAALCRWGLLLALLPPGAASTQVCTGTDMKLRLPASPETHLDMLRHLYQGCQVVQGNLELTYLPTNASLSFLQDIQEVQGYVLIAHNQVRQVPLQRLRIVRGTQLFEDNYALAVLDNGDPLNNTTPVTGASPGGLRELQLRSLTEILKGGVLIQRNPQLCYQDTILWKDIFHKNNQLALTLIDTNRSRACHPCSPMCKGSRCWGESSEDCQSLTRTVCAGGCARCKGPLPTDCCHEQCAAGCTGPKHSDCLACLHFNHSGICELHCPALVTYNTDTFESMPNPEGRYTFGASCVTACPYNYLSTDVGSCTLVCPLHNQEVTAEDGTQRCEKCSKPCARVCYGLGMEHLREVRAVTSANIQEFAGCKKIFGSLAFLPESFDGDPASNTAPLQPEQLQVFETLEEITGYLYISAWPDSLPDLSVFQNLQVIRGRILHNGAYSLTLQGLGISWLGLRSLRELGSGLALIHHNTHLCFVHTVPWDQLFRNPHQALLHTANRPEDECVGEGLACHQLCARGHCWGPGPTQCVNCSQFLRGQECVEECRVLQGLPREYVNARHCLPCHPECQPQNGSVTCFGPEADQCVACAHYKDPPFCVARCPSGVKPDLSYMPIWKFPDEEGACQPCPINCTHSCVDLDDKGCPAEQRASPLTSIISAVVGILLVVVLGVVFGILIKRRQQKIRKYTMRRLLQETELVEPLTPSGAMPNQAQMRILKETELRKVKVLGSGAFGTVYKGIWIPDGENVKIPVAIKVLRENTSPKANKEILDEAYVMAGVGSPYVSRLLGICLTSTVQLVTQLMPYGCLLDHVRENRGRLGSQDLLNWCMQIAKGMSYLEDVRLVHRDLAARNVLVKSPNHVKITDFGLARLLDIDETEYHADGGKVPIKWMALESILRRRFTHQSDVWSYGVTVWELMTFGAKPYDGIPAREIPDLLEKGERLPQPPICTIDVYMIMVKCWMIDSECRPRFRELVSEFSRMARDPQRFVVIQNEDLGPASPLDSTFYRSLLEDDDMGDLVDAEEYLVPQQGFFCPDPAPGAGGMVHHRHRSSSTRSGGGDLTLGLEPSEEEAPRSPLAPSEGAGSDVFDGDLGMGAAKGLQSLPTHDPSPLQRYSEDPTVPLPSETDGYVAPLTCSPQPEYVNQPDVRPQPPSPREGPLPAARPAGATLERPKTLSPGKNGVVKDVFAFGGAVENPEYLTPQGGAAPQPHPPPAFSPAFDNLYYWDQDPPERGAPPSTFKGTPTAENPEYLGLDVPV

For orientation: viability means a read-out of living cells in per cent, often relative to untreated cells. As usually defined, the inhibition is the drop in the measured response relative to a control, in per cent. Turning to `Cc1ccc2oc(=O)c3cnn(CC(=O)NCCC(C)C)c3c2c1`, the viability in assay [1] is 84.5%; in [3], 84.5% (inactive); in assay [4], 95.2% (inactive); in assay [5] it was 88.1% (inactive); in assay [6] (setting [16]) it was 72.6%; in assay [6] (setting [17]), 88.1%. Also, the values for the viability in assay [12] and in assay [13] were 105% (inactive) and 100% (inactive), respectively. Further, the Her2 level in assay [2] was 102% (inactive). The differential viability (reversal) in assay [6] (H69AR cells + 2 uM doxorubicin) was 15.4% (inactive). Moreover, the values for the inhibition in [7], in assay [8] and in [14] were -0.26% (inactive), -1.67% (inactive) and 1.22% (inactive), respectively. In addition, the results for the growth inhibition in assay [9] and in [10] were 2.22% (inactive) and -6.28% (inactive), respectively. In addition, the viability increase in assay [11] was -1.72% (inactive). The RAM network inhibition in assay [15] is 6.67% (inactive).
As to `c1ccc2c(c1)nc(NC1CCCCC1)c1nncn12`, the viability in assay [1] is 98.5%; in assay [3] it was 98.5% (inactive); in assay [4] it was 86.6% (inactive); in assay [5], 90.8% (inactive); in assay [6] (setting [16]), 70.9%; in [6] (setting [17]), 90.8%. Also, the viability in [12] is 89.9% (inactive); in [13] it was 83.3% (inactive). In assay [2], the Her2 level was 109% (inactive). In assay [6] (H69AR cells + 2 uM doxorubicin), the differential viability (reversal) is 19.9% (inactive). Further, the inhibition in [7] is -5% (inactive); in assay [8], -1.17% (inactive); in [14] it was 0.325% (inactive). Moreover, the growth inhibition was -8.94% (inactive) in assay [9] and -7.48% (inactive) in assay [10]. Also, the viability increase in [11] was -6.65% (inactive). Besides, the RAM network inhibition in [15] was 2.5% (inactive).
Regarding `CCC(=O)Nc1cccc(Br)c1`, the viability in assay [1] is 114%; in assay [3], 114% (inactive); in assay [4], 113% (inactive); in assay [5] it was 95.4% (inactive); in [6] (setting [16]), 97.7%; in assay [6] (setting [17]), 95.4%. Moreover, the viability was 96.4% (inactive) in assay [12] and 85.5% (inactive) in [13]. In addition, the Her2 level in assay [2] was 116% (inactive). For the same compound, in [6] (H69AR cells + 2 uM doxorubicin), the differential viability (reversal) was -2.25% (inactive). For the same compound, the inhibition in [7] is -4.4% (inactive); in assay [8], -8.06% (inactive); in [14], -0.04% (inactive). The growth inhibition in [9] was -9.21% (inactive); in [10] it was 2.72% (inactive). Further, in [11], the viability increase is -0.82% (inactive). Also, the RAM network inhibition in assay [15] is -0.05% (inactive).
In the case of `COc1cccc(C2=NOC(C(=O)N3CCN(c4ccccc4)CC3)C2)c1OC` (stereo not given), the viability in [1] was 104%; in assay [3], 104% (inactive); in assay [4], 95.9% (inactive); in assay [5], 86.5% (inactive); in assay [6] (setting [16]), 98.5%; in [6] (setting [17]), 86.5%. In addition, the viability in assay [12] was 93.6% (inactive); in assay [13], 96.5% (inactive). Further, in assay [2], the Her2 level was 97.5% (inactive). Also, in [6] (H69AR cells + 2 uM doxorubicin), the differential viability (reversal) was -12% (inactive). Further, the inhibition in [7] was -6.13% (inactive); in [8] it was 0% (inactive); in [14], -0.58% (inactive). For the same compound, the values for the growth inhibition in [9] and in assay [10] were -7.02% (inactive) and -5.35% (inactive), respectively. In addition, in assay [11], the viability increase was 2.2% (inactive). Besides, the RAM network inhibition in assay [15] is 1% (inactive).
Regarding `Cc1nc2ccc(C(=O)c3ccccc3)cc2[nH]1`, the viability in assay [1] was 102%; in assay [3], 102% (inactive); in assay [4] it was 110% (inactive); in assay [5] it was 94.2% (inactive); in [6] (setting [16]) it was 91.7%; in assay [6] (setting [17]), 94.2%. Moreover, the viability in assay [12] was 99.4% (inactive); in assay [13] it was 100% (inactive). In [2], the Her2 level is 82% (inactive). Also, the differential viability (reversal) in assay [6] (H69AR cells + 2 uM doxorubicin) was 2.49% (inactive). Also, the figures for the inhibition in assay [7], in [8] and in [14] were -3.64% (inactive), 0.33% (inactive) and 1.42% (inactive), respectively. The growth inhibition in assay [9] is -6.26% (inactive); in assay [10] it was 2.11% (inactive). Besides, the viability increase in assay [11] is 0.26% (inactive). Further, in assay [15], the RAM network inhibition was 5% (inactive).
